Source: PubChem BioAssay (NCI)
This is part of a sample that, as a whole, favours compounds with a hit. Of some 83,000 tested, about 20% had one in any assay.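 Percent growth is the endpoint: 0 to 100 indicates growth inhibition (40 means 60% inhibition), 0 means no net growth, and negative values indicate cell death.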 Values without a mark were called inactive. Activity calls are given as the source filed them. The calls were made as follows: active = growth percent below 10; inactive = the rest.

Assays:
Assay in all cases: NCI-60 one-dose screen, 48 h (100 = growth as untreated, 0 = no growth, -100 = all killed)
Conditions in all cases: 10 µM
[1] = system: HOP-92 NSCLC
[2] = system: RXF 393 renal
[3] = system: SK-MEL-5 melanoma
[4] = system: CCRF-CEM leukemia
[5] = system: OVCAR-4 ovarian
[6] = system: T-47D breast
[7] = system: MCF7 breast
[8] = system: HCT-116 colon
[9] = system: HCC-2998 colon
[10] = system: KM12 colon
[11] = system: COLO 205 colon
[12] = system: SNB-75 CNS
[13] = system: SN12C renal
[14] = system: SK-OV-3 ovarian
[15] = system: SK-MEL-2 melanoma
[16] = system: IGROV1 ovarian
[17] = system: UACC-62 melanoma
[18] = system: NCI/ADR-RES ovarian

CCOC(=O)C1=C(N)N(c2ccc(C)cc2)C2=C(C(=O)CC(C)(C)C2)C1c1ccccc1Br (centres undefined)
growth [1]: 71.6% | growth [2]: 86.5% | growth [3]: 77.4% | growth [4]: 39.5% | growth [5]: 83.2% | growth [6]: 69.6% | growth [7]: 56.6% | growth [8]: 40.6% | growth [9]: 89.4% | growth [10]: 83.8%

Cc1ccc(-c2nc(C#N)c(S(=O)(=O)N3CCN(S(C)(=O)=O)CC3)o2)cc1
growth [1]: 63.7% | growth [11]: -69.3% (active) | growth [2]: -35.2% (active) | growth [12]: 107% | growth [3]: 55.2% | growth [13]: 78.1% | growth [4]: 7.57% (active) | growth [5]: 48.1% | growth [14]: 105% | growth [6]: -52.4% (active) | growth [7]: 5.73% (active) | growth [8]: -74% (active) | growth [9]: 92.9% | growth [10]: 92.5%

C#C[C@]1(O)CC[C@H]2[C@@H]3CC=C4c5sc(Nc6ccc(N(C)C)cc6)nc5CC[C@]4(C)[C@H]3CC[C@@]21C
growth [1]: 9.62% (active) | growth [2]: -51.3% (active) | growth [3]: 0.6% (active) | growth [13]: 12.1% | growth [4]: -1.45% (active) | growth [5]: 36.1% | growth [6]: 28.6% | growth [7]: -36.2% (active) | growth [8]: -77.9% (active) | growth [9]: 33.4% | growth [10]: 2.83% (active)

O=C1S/C(=C\c2ccc([N+](=O)[O-])cc2)C(=O)N1CCN1CCCCC1
growth [1]: 146% | growth [2]: 132% | growth [3]: 101% | growth [15]: 111% | growth [13]: 98.5% | growth [4]: 116% | growth [5]: 111% | growth [14]: 102% | growth [16]: 112% | growth [6]: 95.6% | growth [7]: 94.2% | growth [8]: 105% | growth [9]: 104% | growth [10]: 105%

COc1cc(Nc2nc(O)c(/C=C3\C=Nc4ccccc43)s2)cc(OC)c1OC
growth [1]: -72.3% (active) | growth [2]: -69.2% (active) | growth [3]: -34.7% (active) | growth [13]: -88% (active) | growth [4]: 14.9% | growth [5]: -63.9% (active) | growth [16]: -40.2% (active) | growth [6]: 2.48% (active) | growth [7]: -23.7% (active) | growth [8]: -59.2% (active) | growth [9]: -48.2% (active) | growth [10]: -72.4% (active)

COc1cc2oc(-c3cccc(C(=O)Nc4ccc(Cl)cc4)c3)cc(=O)c2c(OCCN)c1OC
growth [1]: -84% (active) | growth [11]: -75.8% (active) | growth [2]: -85% (active) | growth [12]: -73.5% (active) | growth [3]: -94.7% (active) | growth [17]: -86.7% (active) | growth [15]: -94.5% (active) | growth [13]: -91.1% (active) | growth [4]: -52.6% (active) | growth [5]: -62.9% (active) | growth [6]: -73.8% (active) | growth [7]: -71.5% (active) | growth [8]: -90.3% (active) | growth [9]: -80.8% (active) | growth [10]: -83.2% (active)

COc1ccc(C2OC[C@@]3(C)C4CC[C@]5(C)C(CC=C6C7CC(C)(C)CC[C@]7(C(=O)O)CC[C@]65C)[C@@]4(C)C[C@@H](O)[C@@H]3O2)cc1 (some centres undefined)
growth [1]: 64.8% | growth [2]: 89% | growth [12]: 97% | growth [3]: 80.5% | growth [4]: 50.3% | growth [5]: 86.9% | growth [16]: 101% | growth [18]: 87.1% | growth [6]: 88.5% | growth [7]: 50.9% | growth [8]: 43.3% | growth [9]: 101% | growth [10]: 54.4%

CC1[C@H]2[C@H](C[C@H]3[C@@H]4CC=C5c6sc(Nc7cccc(Cl)n7)nc6CC[C@]5(C)[C@H]4CC[C@@]32C)O[C@]12CC[C@@H](C)CO2 (some centres undefined)
growth [1]: 99.6% | growth [2]: 123% | growth [3]: 59.3% | growth [4]: 66.6% | growth [5]: 104% | growth [14]: 108% | growth [16]: 99.2% | growth [6]: 68% | growth [7]: -66.6% (active) | growth [8]: 76.3% | growth [9]: 102% | growth [10]: 84.9%

Cn1cc(-c2cc(N)n3nc(-c4cn(C)c5ccccc45)cc3n2)c2cc(F)ccc21
growth [1]: -78.4% (active) | growth [2]: -76.3% (active) | growth [3]: -87.9% (active) | growth [17]: -67.7% (active) | growth [13]: -67% (active) | growth [4]: -9.43% (active) | growth [5]: -38.2% (active) | growth [6]: -50.1% (active) | growth [7]: -56.2% (active) | growth [8]: -92.1% (active) | growth [9]: -80.5% (active) | growth [10]: -69.1% (active)

C#CCOc1cc(N(CC)CC)ccc1C(C(=O)NC(C)(C)C)N(C(=O)C1CCc2cc(F)ccc2O1)c1ccc(F)cc1F (centres undefined)
growth [1]: 30.5% | growth [11]: 25.8% | growth [2]: 64.6% | growth [12]: 64.4% | growth [3]: 11.2% | growth [17]: 29.1% | growth [13]: 47.1% | growth [4]: 39.7% | growth [5]: 43.7% | growth [14]: 46.8% | growth [16]: 60.3% | growth [6]: 37.4% | growth [7]: 17.5% | growth [8]: 24.7% | growth [9]: 78.1% | growth [10]: 25%
